Experimental data as given in ChEMBL document CHEMBL1157539, “Thousands of chemical starting points for antimalarial lead identification” (Nature, 2010).

Tested on: Plasmodium falciparum
Assay: GSK_TCMDC: Inhibition of Plasmodium falciparum 3D7 in whole red blood cells, using parasite LDH activity as an index of growth. Test compounds present at 2uM
Assay type: functional

SMILES | Inhibition [%]
CCCCOC(=O)C1=C(C)NC2=C(C(=O)CC(c3ccc(OC)c(OC)c3)C2)C1c1ccc(O)cc1 (configuration not stated) | 90
COc1cc2c(cc1C(F)(F)F)N(C(=O)Nc1cc(F)cc(-c3cncnc3)c1)CC2 | 97
Cn1cc(C(=O)Nc2cccc(-c3cccc(-c4nc5ccccc5[nH]4)c3)c2)n(C)c1=O | 99
COc1cccc(CNC[C@@H](O)[C@H](Cc2ccccc2)NC(=O)c2cc(N3CCCC3=O)c3[nH]cc(C(C)C)c3c2)c1 | 96
NS(=O)(=O)c1cncc(-c2ccc3nccc(-c4cn[nH]c4)c3n2)c1 | 99
O=C(NCCCCN1CC=C(c2ccc3c(c2OCC2CC2)CCCC3)CC1)c1ccc(-c2ccc(C(F)(F)F)cc2)cc1 | 93
CC(C)(C)c1ccc(CN2CCC(NC(=O)c3ccc(-c4ccccc4Cl)s3)CC2)cc1.O=C(O)C(F)(F)F | 84
CN1CCC(NCCS(=O)(=O)c2cccc(Nc3ccc(-c4cccc(F)c4)cn3)c2)CC1 | 99
Cl.NCCCCc1c(-c2ccc(Cl)c(Cl)c2)[nH]c2ccc(Cl)cc12 | 97
CCOC(=O)N1CCC(NC(=O)c2ccc(C(C)(C)C)cc2OC)CC1 | 88
Cc1cc(OCCCN2CCC(NS(=O)(=O)c3cccc(Br)c3)CC2)c2ccccc2n1 | 95
Cn1cc(CN2CCCC(COC(c3ccc(F)cc3)c3ccc(F)cc3)C2)cn1 (configuration not stated) | 98
Oc1ccc(Nc2nc(NCc3ccccc3)c3ccccc3n2)cc1 | 100
CCCCOP(=O)(OCCCC)C(=Cc1ccc(O)c2ccccc12)P(=O)(OCCCC)OCCCC | 84
CC1(CCc2ccccc2)N=C(N)N(Cc2ccccc2)C(=O)C1c1ccc(Cl)c(Cl)c1.O=C(O)C(F)(F)F (configuration not stated) | 97
O=C(Nc1ccc(-c2cccc(-c3nc4ccccc4[nH]3)c2)cc1)Nc1ccc(Cl)c(Cl)c1 | 100
Cc1ccc2[nH]c(C)cc(=NN=Cc3ccc(Cl)cc3)c2c1 | 100
O=C(O)C(F)(F)F.O=S(=O)(NC1CCN(c2ccnc3cc(Cl)ccc23)C1)c1ccc(F)cc1 (configuration not stated) | 98
Nc1nc(N)c2c(ccc3c2ccn3Cc2ccccc2)n1 | 96

SMILES | Inhibition [%]
Cc1nc(C)c(-c2ccc(C(=O)c3ccc(Cl)cc3)cc2)c(O)c1Br | 97
CN(C)C=Nc1ccc(OCCCCCCOc2ccc(N=CN(C)C)cc2)cc1.Cc1ccc(S(=O)(=O)O)cc1 | 100
O=C(Nc1ccc(Cl)c(Cl)c1)Nc1ccc(F)c([N+](=O)[O-])c1 | 100
CCC[C@@H]([C@@H](CC1CCCCC1)C(=O)N[C@H](C(=O)Nc1nccs1)C(C)(C)SCCNC(=O)OCc1ccccn1)N(O)C=O | 99
COc1ccc2nccc(N3CCCN(CCNCc4ccc5c(n4)NC(=O)CS5)CC3)c2n1.Cl | 100
CN(C)CCN(C)Cc1ccc(-c2ccc3c(Nc4ccc(Cl)cc4F)ccnc3c2)o1 | 100
Cl.c1ccc2c(Nc3ccc(Oc4ccc(Nc5c6ccccc6nc6ccccc56)cc4)cc3)c3ccccc3nc2c1 | 100
O=C(NCCCCCN1CCC(c2ccc(O)cc2)CC1)c1ccc(-c2ccccc2)cc1 | 92
CS(=O)(=O)Nc1ccc2[nH]cc(C3CCN(CC4CCC(NC(=O)/C=C/c5ccc(Cl)c(Cl)c5)CC4)CC3)c2n1 (configuration not stated) | 99
Cc1ccc(NC(=O)C2CCC2)cc1-c1ccc(C(=O)NCC2CC2)cc1 | 98
C[C@@H]([C@@H](CCCCc1ccccc1)C(=O)N[C@H](C(=O)Nc1cccnc1)C(C)(C)C)N(O)C=O | 98
Cc1ccc(C(NC(=O)C2CCCCC2)c2ccc3cccnc3c2O)cc1 (configuration not stated) | 91
CC(CCc1ccccc1)NCC(O)c1cccc([N+](=O)[O-])c1 (configuration not stated) | 97
Cl.Nc1nc(Nc2cccc(O)c2)nc2ccccc12 | 96
Cc1noc(C)c1-c1cccc(CNCc2cccc(-c3ccc(-c4nc5cccc(C)c5[nH]4)cc3)c2)c1.O=C(O)C(F)(F)F | 100
O=C(CCCCCNC(=O)c1ccc(O)c(-c2ccc(Cl)c(Cl)c2)c1)NCCN1CCCCC1 | 93
COc1cc(OC)c(OC)cc1C=NN=c1cc(C)[nH]c2ccccc12 | 100
O=C(Nc1ccc2c(c1)CCC2)c1ccc(CN2CCCN(Cc3cccc(O)c3)CC2)cc1.O=C(O)C(F)(F)F | 88
